Source: PubChem BioAssay AID587 (National Center for Advancing Translational Sciences (NCATS), 2007)
The whole screen tested about 59,000 compounds, of which about 35 (0.06%) were called active. About 19% were inconclusive and are not listed. No stated cut-off is given here; in the data, active means max dye-equivalent concentration above about 10 nM; inconclusive means between about 1.1 nM and that limit; inactive means weaker than that. The entries come from a sample that favours actives as a whole.

assay: qHTS Assay for Spectroscopic Profiling in Texas Red Spectral Region; conditions: Compound fluorescence, Texas Red channel, 547/618 nm
Source text: NIH Molecular Libraries Screening Centers Network [MLSCN] NIH Chemical Genomics Center [NCGC] […] Occasionally, the artifactual effect may originate from the compound#s own spectral or other biophysical properties which generally tend to track its assay concentration. Pre-screening/profiling the library with respect to the compounds# spectral properties should help one exclude false positives early on. While the most informative fluorescent profiling data set is obtained by performing a full excitation and emission scan of each well by using a monochromator-based plate reader, such an approach is practical only on a very limited scale as scanning each well requires long time. An alternative approach, applied here, is to perform plate reader scans using selected excitation and emission wavelength pairs to generate a multidimensional relational database that correlates compound concentration and the respective relative fluorescence intensity at a given wavelength set. A standard curve of Texas Red (TR) present on each plate as six-point concentration series, was used to compute a normalized fluorescence response, termed dye-equivalent concentration, for each compound at each concentration.
NCGC Assay Protocol Summary: Buffer: 100 mM Tris buffer, pH 8.0 Dye standard plate: The wells in columns 1 through 4 of a Kalypsys polypropylene 1536-well compound plate were filled with standard solutions of fluorophore corresponding to the spectral region of interest. Solutions of TR were placed in the following wells: U1, V1: 3 mM, U2, V2: 300 uM, U3, V3: 30 uM, U4, V4: zero (DMSO), W1, X1: 3 uM, W2, X2: 900 nM, W3, X3: 300 nM, W4, X4: zero (DMSO). Assay Steps: Six uL of buffer were dispensed to 1536-well Greiner black plates. Compounds and dye standards (23 nL) were transferred via Kalypsys PinTool. The plates were incubated for 15 min at room temperature, and then read on ViewLux (Perkin-Elmer) High-throughput CCD imager using 547 nm and 618 nm excitation and emission filter set. Keywords: NIH Roadmap, MLSCN, MLI, MLSMR, qHTS, NCGC, Texas Red, Fluorescent Profiling.

Max dye-equivalent concentration, inactive:
COc1ccc(C(C(O)C(=O)c2c[nH]c3ccccc23)N2CCN(c3ccccc3)CC2)cc1 (stereo not drawn)
COc1ccccc1CNc1ncnc2ccc(-c3ccc4c(c3)OCO4)cc12
CCN(CC(=O)NC(C)C)C(=O)CCNC(=O)c1ccc(Cl)cc1
Cn1c(=O)c(CCc2ccccc2)nc2cnc(Nc3ccccc3)nc21
CN(C)c1cc(N)c2ccccc2n1 (tested in a mixture with another compound)
COCCNc1cc(-c2c(C)noc2C)ncn1
CS(=O)(=O)Nc1cccc(-c2cncnc2Nc2ccccc2)c1
Cc1cc(C)n(-c2ccc(Cl)c(C(=O)O)n2)n1
COCCn1c(=O)c(-c2cccs2)nc2cnc(N3CCN(C)CC3)nc21
Cc1ccc(F)cc1NC(=O)c1ccc2c(c1)OCO2
CCOC(=O)N1CCC(Nc2c(NCCCN3CCN(c4ccc(OC)cc4)CC3)c(=O)c2=O)CC1
CCCOC(=O)C1=C(C)NC2=C(C(=O)C(C(=O)OC)C(C)C2)C1c1ccc(N(C)C)cc1 (stereo not drawn)
COc1ccc(-n2c(SCC(=O)NCc3cccs3)nnc2-c2ccoc2C)cc1
COc1ccc(C)cc1NC(=O)CSc1nc(SC)ns1
CCOC(=O)C1CCN(C(=O)Cn2cc(C#N)c3ccccc32)CC1
Cc1cc(N2CCCCC2)nc2ccc(Cc3ccc4nc(N5CCCCC5)cc(C)c4c3)cc12
COc1ccc2[nH]c(=O)c(CN(CC3CCCO3)C(=O)Nc3ccccc3)cc2c1 (stereo not drawn)
CN(C)c1ccc(-c2nc(NCCN3CCOCC3)c3ccccc3n2)cc1
CCOC(=O)CCc1c(C)c(C#N)c2[nH]c3ccccc3n2c1=O
COCCn1c(=O)c(-c2cccc(F)c2)nc2cncnc21
CN(C)CCNC(=O)C(C(=O)c1ccccc1)n1ccccc1=O (stereo not drawn)
Cc1nc2cnc(Nc3ccccc3)nc2n(Cc2ccc(F)cc2)c1=O
Cc1cnc(CNc2cc(-c3c(C)noc3C)ncn2)cn1
